Data on one molecule can be found in ChEMBL document CHEMBL2218924, “A broad activity screen in support of a chemogenomic map for kinase signalling research and drug discovery” (Biochem J, 2013).

Assay [1] concerns the target T1, Ephrin type-A receptor 3 (Homo sapiens) (UniProt P29320).
T1 sequence (whole entry): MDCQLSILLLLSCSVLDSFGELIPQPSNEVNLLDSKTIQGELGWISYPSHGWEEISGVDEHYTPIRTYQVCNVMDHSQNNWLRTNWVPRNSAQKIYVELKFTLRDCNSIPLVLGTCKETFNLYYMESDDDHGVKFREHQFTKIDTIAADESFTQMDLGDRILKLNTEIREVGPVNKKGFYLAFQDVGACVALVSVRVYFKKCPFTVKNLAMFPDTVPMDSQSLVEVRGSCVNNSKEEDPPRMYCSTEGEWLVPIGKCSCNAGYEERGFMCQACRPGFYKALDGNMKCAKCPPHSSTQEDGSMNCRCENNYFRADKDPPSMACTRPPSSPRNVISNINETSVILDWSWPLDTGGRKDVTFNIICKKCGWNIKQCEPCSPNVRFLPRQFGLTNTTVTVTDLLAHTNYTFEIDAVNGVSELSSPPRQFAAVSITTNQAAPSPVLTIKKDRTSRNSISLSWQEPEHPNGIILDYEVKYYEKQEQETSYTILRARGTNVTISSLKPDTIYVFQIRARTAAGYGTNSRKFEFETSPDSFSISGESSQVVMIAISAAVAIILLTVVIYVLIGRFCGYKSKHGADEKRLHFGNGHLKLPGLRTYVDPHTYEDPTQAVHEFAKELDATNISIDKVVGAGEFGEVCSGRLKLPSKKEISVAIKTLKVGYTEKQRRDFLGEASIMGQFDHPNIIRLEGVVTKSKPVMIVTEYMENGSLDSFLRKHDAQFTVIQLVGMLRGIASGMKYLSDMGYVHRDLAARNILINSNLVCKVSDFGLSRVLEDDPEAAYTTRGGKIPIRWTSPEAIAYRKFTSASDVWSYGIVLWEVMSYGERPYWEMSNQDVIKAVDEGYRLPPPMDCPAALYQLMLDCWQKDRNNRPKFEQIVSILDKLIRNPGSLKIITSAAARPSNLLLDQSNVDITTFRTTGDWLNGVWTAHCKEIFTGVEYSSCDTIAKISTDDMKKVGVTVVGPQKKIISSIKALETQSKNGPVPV
Particulars: at 10 µM; call rule not given here.

The target in assay [2] is Ephrin type-A receptor 4 (Homo sapiens) (UniProt P54764). Particulars: at 1 µM.
Sequence of Ephrin type-A receptor 4 (Homo sapiens) (P54764 whole entry): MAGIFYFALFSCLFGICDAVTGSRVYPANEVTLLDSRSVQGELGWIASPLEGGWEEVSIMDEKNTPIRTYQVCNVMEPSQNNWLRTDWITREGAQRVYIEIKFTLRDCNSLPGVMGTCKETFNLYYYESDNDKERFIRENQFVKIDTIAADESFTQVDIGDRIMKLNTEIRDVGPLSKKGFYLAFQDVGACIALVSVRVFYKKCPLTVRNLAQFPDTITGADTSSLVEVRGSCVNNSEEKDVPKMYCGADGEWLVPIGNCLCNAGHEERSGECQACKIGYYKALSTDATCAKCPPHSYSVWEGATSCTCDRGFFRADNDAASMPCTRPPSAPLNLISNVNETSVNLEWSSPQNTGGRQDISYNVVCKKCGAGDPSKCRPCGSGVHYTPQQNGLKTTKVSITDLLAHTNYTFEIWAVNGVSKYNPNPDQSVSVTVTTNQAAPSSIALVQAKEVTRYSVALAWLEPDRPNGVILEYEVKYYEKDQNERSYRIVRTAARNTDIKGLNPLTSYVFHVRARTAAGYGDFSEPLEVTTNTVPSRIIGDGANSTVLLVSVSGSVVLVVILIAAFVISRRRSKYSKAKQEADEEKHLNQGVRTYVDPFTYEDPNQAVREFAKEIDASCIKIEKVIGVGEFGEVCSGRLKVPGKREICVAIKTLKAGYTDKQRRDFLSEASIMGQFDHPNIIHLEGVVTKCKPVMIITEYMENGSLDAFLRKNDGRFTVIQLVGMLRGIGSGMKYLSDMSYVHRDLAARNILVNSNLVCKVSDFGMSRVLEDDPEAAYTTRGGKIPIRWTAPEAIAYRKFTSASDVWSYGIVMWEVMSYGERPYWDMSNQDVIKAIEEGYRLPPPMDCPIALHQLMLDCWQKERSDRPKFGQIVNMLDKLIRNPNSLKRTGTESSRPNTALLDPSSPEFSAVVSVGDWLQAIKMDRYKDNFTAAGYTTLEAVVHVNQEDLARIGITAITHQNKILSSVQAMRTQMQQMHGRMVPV
Assay [3] shares this target. Particulars: at 10 µM.
The target of assay [4] is Ephrin type-A receptor 5 (Homo sapiens) (UniProt P54756). Particulars: at 1 µM.
Sequence of Ephrin type-A receptor 5 (Homo sapiens) (P54756 whole entry): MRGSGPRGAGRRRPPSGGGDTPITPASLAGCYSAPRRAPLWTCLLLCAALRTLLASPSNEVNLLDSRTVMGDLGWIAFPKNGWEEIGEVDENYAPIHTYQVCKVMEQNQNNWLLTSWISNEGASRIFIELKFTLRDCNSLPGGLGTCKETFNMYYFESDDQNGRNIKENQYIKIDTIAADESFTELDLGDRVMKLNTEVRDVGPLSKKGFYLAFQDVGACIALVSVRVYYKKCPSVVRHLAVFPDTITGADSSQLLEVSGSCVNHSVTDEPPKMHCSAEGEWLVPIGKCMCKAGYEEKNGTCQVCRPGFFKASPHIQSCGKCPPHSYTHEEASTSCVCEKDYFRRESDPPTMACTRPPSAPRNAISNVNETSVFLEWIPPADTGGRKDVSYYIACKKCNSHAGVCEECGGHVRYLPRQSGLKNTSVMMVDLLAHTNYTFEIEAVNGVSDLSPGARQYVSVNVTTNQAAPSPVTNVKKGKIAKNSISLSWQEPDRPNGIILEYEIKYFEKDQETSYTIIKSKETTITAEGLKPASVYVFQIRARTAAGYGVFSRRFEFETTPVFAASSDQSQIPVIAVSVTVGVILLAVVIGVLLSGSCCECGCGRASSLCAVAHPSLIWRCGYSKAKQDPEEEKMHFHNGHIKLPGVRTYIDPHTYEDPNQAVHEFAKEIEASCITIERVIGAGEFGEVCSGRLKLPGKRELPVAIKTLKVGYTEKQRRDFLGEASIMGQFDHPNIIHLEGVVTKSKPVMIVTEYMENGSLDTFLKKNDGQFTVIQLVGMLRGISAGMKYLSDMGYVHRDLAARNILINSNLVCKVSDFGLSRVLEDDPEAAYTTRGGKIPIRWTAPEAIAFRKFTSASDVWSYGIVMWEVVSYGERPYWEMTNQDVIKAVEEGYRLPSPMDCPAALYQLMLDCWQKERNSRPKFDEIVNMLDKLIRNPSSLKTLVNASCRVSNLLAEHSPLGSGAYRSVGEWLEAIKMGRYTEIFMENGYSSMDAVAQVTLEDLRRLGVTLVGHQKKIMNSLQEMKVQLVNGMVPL
Assay [5] shares this target. Particulars: at 10 µM.
Assay [6] deals with T2, Ephrin type-A receptor 8 (Homo sapiens) (UniProt P29322).
T2 sequence (whole entry): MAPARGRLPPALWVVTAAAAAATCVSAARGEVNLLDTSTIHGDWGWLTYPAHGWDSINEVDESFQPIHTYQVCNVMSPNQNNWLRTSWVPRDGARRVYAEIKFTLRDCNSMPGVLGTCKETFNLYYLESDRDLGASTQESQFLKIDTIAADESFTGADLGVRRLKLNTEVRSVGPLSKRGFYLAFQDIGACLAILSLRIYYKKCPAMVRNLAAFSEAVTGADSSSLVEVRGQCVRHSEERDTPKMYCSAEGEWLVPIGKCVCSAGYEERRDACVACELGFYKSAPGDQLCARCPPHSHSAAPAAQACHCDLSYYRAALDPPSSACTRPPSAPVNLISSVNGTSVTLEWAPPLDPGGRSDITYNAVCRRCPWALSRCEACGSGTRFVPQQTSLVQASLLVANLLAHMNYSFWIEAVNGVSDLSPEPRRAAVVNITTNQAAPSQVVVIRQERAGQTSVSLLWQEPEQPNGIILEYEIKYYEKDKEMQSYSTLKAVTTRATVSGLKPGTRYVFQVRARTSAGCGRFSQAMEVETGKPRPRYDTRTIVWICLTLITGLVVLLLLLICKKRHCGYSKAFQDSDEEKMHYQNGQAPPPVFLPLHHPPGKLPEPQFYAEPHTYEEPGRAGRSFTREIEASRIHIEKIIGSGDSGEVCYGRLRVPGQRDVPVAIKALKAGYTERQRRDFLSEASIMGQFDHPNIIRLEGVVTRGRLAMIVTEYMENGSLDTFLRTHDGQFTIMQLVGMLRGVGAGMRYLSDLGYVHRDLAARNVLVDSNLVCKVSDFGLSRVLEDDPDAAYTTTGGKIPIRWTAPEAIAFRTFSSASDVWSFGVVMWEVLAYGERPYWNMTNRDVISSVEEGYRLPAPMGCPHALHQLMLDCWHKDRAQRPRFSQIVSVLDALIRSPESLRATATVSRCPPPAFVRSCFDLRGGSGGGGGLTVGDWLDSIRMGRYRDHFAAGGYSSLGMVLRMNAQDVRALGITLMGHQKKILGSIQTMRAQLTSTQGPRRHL
Particulars: at 1 µM.

Assay [7] has as its target T2, Ephrin type-A receptor 8 (Homo sapiens). Particulars: at 10 µM.
Assay [8] deals with T3, Ephrin type-B receptor 1 (Homo sapiens) (UniProt P54762).
T3 sequence (whole entry): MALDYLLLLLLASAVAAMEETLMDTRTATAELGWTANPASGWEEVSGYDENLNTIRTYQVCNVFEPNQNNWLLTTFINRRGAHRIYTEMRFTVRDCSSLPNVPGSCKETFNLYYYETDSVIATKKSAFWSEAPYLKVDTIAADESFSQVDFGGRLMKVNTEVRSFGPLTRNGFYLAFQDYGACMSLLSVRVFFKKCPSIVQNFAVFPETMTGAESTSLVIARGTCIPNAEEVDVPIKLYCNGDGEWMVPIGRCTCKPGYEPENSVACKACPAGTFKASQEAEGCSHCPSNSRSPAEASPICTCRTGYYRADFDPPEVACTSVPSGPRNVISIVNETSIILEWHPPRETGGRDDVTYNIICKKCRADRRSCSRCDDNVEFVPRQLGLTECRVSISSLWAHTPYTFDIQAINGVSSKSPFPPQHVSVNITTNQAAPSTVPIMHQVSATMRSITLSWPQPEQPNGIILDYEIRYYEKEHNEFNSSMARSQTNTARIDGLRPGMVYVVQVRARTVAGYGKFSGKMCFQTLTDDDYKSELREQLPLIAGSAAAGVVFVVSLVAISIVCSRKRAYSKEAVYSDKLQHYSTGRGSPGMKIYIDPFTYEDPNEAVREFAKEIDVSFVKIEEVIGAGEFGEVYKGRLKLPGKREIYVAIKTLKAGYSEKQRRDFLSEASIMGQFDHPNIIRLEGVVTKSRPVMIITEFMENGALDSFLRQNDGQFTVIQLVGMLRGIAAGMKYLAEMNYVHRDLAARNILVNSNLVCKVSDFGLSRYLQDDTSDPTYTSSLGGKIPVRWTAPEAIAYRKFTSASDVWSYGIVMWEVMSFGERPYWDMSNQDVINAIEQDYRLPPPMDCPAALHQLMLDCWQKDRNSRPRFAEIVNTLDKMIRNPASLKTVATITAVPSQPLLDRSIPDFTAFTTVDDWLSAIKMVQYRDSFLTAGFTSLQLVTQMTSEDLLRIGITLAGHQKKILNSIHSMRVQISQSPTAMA
Particulars: at 1 µM.

Assay [9] addresses T3, Ephrin type-B receptor 1 (Homo sapiens). Particulars: at 10 µM.
Assay [10] has as its target T4, Ephrin type-B receptor 3 (Homo sapiens) (UniProt P54753).
T4 sequence (whole entry): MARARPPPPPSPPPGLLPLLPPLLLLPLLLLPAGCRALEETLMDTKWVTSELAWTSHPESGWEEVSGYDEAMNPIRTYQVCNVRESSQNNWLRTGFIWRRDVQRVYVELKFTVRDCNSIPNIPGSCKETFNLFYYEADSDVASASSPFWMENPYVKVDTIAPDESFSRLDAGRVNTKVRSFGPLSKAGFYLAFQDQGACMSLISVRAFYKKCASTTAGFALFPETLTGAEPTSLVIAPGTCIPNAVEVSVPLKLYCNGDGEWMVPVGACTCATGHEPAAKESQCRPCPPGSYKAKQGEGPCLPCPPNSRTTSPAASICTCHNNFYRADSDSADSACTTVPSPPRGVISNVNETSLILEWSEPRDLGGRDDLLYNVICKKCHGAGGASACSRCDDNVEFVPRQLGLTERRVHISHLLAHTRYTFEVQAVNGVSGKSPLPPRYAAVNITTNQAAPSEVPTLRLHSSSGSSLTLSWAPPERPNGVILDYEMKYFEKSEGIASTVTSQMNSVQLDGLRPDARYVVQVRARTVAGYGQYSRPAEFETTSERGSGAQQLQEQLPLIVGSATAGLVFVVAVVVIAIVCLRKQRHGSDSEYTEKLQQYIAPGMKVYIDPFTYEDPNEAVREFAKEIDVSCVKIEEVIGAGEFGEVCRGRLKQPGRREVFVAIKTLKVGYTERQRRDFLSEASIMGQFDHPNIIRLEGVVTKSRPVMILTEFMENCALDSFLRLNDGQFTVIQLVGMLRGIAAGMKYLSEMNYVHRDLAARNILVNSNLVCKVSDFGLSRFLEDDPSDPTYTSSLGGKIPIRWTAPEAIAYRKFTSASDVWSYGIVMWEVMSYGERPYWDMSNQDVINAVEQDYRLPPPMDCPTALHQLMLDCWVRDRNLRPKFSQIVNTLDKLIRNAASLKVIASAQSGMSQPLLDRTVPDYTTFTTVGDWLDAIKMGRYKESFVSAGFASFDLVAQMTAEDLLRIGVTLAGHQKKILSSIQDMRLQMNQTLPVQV
Particulars: at 1 µM.

Assay [11] concerns the target T4, Ephrin type-B receptor 3 (Homo sapiens). Particulars: at 10 µM.
Assay [12] deals with T5, Ephrin type-B receptor 4 (Homo sapiens) (UniProt P54760).
T5 sequence (whole entry): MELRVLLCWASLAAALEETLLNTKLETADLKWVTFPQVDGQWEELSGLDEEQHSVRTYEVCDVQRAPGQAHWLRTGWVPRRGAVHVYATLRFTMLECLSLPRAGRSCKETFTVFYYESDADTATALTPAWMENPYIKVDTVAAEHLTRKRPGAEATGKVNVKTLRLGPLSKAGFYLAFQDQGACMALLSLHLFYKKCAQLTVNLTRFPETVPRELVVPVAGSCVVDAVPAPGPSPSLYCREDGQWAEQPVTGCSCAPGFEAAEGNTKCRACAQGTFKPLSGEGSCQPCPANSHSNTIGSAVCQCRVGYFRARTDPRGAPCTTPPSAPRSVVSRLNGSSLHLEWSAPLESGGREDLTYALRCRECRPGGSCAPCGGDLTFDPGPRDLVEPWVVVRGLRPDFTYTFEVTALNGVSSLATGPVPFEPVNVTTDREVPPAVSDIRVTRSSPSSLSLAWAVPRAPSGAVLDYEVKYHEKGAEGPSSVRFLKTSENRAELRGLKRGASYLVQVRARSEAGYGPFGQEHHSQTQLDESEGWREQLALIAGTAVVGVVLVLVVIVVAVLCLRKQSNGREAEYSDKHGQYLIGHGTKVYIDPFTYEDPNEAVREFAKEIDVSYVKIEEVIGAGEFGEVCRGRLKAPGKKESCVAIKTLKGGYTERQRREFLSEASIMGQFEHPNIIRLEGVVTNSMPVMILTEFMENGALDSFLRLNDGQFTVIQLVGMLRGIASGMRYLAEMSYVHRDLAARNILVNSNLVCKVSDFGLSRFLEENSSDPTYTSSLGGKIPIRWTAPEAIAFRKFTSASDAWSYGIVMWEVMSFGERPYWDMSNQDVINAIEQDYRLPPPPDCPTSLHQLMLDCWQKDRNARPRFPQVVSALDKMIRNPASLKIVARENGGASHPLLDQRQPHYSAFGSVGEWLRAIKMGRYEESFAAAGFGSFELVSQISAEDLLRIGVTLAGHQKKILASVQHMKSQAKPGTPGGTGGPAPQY
Particulars: at 1 µM.

In assay [13] the target is T5, Ephrin type-B receptor 4 (Homo sapiens). Particulars: at 10 µM.
The target in assay [14] is Receptor tyrosine-protein kinase erbB-4 (Homo sapiens) (UniProt Q15303). Particulars: at 1 µM.
Sequence of Receptor tyrosine-protein kinase erbB-4 (Homo sapiens) (Q15303 whole entry): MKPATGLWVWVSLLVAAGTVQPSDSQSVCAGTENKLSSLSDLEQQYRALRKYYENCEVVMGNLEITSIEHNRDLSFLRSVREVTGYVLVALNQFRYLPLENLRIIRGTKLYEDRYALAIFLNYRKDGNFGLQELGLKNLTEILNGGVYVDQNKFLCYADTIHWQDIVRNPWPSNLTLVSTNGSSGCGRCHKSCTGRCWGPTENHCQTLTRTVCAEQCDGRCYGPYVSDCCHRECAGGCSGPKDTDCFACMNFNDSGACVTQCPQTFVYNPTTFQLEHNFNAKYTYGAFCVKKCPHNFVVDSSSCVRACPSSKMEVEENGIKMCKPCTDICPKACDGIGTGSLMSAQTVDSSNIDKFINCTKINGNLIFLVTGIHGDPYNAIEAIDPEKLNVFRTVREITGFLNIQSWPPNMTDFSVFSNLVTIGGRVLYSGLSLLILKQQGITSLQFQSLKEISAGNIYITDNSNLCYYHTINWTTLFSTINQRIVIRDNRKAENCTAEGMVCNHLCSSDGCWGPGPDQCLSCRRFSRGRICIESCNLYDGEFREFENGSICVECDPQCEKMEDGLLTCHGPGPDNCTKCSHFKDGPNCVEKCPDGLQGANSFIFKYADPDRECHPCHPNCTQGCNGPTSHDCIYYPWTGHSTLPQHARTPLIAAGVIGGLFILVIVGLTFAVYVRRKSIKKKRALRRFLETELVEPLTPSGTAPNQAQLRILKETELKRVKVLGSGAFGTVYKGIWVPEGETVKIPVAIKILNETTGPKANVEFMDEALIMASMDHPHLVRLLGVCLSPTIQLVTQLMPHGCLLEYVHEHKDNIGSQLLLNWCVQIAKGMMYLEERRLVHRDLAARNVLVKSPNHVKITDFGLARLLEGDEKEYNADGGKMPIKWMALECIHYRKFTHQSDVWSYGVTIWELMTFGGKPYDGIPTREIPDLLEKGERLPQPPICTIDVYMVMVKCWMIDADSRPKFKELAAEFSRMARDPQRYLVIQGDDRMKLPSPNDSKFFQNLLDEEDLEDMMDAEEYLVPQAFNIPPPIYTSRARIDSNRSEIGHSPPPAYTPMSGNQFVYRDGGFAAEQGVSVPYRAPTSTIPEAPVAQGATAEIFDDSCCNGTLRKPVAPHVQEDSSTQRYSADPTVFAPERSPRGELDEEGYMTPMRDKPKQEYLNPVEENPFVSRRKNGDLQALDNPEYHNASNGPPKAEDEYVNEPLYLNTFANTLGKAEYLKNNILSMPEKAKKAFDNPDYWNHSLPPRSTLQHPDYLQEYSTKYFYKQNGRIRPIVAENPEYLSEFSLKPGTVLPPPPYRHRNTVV
Assay [15] shares this target. Particulars: at 10 µM.
Assay [16] concerns the target Focal adhesion kinase 1 (Homo sapiens) (UniProt Q05397). Particulars: at 1 µM.

Sequence of Focal adhesion kinase 1 (Homo sapiens) (Q05397 2-1052 limits assumed): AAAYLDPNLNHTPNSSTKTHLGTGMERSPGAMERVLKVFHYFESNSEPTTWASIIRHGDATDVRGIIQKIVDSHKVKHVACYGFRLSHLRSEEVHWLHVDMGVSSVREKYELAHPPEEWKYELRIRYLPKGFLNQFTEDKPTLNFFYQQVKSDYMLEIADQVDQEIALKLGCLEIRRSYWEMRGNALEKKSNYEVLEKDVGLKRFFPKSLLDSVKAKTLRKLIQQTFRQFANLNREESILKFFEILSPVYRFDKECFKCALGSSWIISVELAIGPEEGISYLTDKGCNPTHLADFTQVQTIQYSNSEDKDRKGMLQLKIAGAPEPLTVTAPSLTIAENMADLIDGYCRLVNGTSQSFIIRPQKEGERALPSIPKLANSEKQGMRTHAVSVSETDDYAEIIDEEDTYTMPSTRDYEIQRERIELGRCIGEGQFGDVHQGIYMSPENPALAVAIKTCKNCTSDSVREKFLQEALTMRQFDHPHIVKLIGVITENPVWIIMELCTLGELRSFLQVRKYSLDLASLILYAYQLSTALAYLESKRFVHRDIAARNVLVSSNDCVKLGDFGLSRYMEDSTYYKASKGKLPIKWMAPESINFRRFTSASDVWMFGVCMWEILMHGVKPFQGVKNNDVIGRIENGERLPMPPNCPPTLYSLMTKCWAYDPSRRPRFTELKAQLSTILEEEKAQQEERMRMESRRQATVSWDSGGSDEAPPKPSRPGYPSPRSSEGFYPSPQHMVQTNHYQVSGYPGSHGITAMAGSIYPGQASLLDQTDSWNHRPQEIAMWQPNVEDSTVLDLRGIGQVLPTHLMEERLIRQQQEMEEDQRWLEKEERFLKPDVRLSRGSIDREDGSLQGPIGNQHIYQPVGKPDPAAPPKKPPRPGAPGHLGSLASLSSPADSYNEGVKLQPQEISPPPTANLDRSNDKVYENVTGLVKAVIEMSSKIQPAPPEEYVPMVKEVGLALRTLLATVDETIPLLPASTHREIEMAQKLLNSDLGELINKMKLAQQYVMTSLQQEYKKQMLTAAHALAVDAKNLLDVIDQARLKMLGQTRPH

Consider `O=C1NC(=O)c2c1c1c3ccccc3[nH]c1n1cncc21`, for which the residual activity (in general, the signal under treatment as a percentage of the control signal) was 83% in assay [1]; 98% in assay [2]; 94% in assay [3]; 105% in assay [4]; 76% in assay [5]; 88% in assay [6]. In addition, the residual activity is 93% in assay [7]; 90% in assay [8]; 74% in [9]; 121% (inactive) in [10]; 97% in [11]; 82% in [12]. In addition, the residual activity was 73% in [13], 87% in [14], 73% in assay [15] and 57% in assay [16].
